Assay outcomes (PubChem)
Sampled rows, rich in hits. Any-hit rate of the full collection: about 13%.
CHOP inhibitor: inhibitors of CHOP promoter induction, primary screen, cell-based, unfolded protein response, luciferase reporter; CHO-K1 CHOP-promoter luciferase, tunicamycin-induced, 15-18 h; inhibition, % at 10 µM; 3.8% of 220,000 active; AID 2732, 2010;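 active means compounds that reduced the stress-induced luciferase reporter signal by more than about 70% of percent inhibition, limit read from the data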;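 further: 0% = tunicamycin plus vehicle and 100% = wells without tunicamycin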
WT yeast gro inh: growth inhibition of WT strain, primary screen, mitochondrial fusion inhibitor project, WT and mutant strains, chemical genetic; inhibition, % at 10 µM; mitochondrial fusion phenotypic screen; 2.1% of 190,000 active; in the data active means inhibition above about 58%; tested in S. cerevisiae
L major viab: Leishmania major promastigote growth inhibition, primary screen; inhibition, % at 10 µM; 9% of 200,000 active; AID 1063, 2008; Leishmania major promastigotes, resazurin fluorescence viability; in the data active means inhibition above about 50%;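 further: promastigotes grown with compound for 44 hours at 28 °C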
RAM inhibit: inhibitors of the yeast RAM network, primary screen, dse1pr::URA3 reporter, 5-FOA selection; S. cerevisiae dse1pr::URA3 reporter, 5-FOA growth OD615, 2 d; analog-sensitive cbk1-as2 kinase mutant strain; inhibition, % at 50 µM; 1.8% of 190,000 active;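 active means inhibition above a set limit, 3 SD over mean compound inhibition, cut at about 8.4% in these data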;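 further: 0% = DMSO-only wells with no growth and 100% = 10 µM 1-NA-PP1 full growth; inhibition rescues growth on 5-FOA so higher OD means more RAM inhibition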
Active calls of the source: *; . = not tested or not shown.

SMILES | CHOP inhibitor | WT yeast gro inh | L major viab | RAM inhibit
CCOc1ccccc1N1CC(C(=O)Nc2cccc(S(=O)(=O)N3CCCCC3)c2)CC1=O (stereo unspecified) | 10.8 | -3.5 | -2.5 | 2.4
CCN(CC)C(=O)C1CCN(CC2CC=CCC2)CC1 (stereo unspecified) | -4.1 | -10.7 | 83.9* | 1.5
C=CCn1c(SCN2C(=O)c3ccccc3C2=O)nc2ccc(Cl)cc2c1=O | 63.4 | 19.9 | -5.2 | 4.8
CCn1c(=O)cc(SCC(=O)N2CCN(c3ccccc3OC)CC2)c2ccccc21 | -7.0 | -6.8 | -15.4 | 0.2
Cc1cccc(NC(=S)N(CCN(C)C)Cc2cc3cc(C)cc(C)c3[nH]c2=O)c1 | 16.9 | -1.7 | 98.2* | 2.1
CCO[C@H]1OC(C(=O)N2CCN(Cc3ccc4c(c3)OCO4)CC2)=C[C@@H](c2ccccc2)[C@@H]1CCCO | -1.1 | -2.8 | 17.6 | -0.8
Cc1ccccc1-n1nnnc1SCC(C)C | -3.9 | 3.0 | 11.2 | -1.2
COc1ccc(C(=O)NCCN2C(=O)S/C(=C\c3cccnc3)C2=O)cc1[N+](=O)[O-] | -15.7 | . | . | .
Cn1cc(CN2CCN(CCO)CC2)c(-c2ccc(Oc3ccccc3)cc2)n1 | 2.5 | 11.2 | 51.0* | -0.6
Nc1cc(C(=O)O)ccc1Sc1ccccc1C(=O)O | 1.9 | -17.1 | -6.9 | 1.8
Cc1ccc(-c2cc(-c3cccc(F)c3)n[nH]2)c(O)c1 | -58.6 | 56.1 | 24.3 | 2.5
CCOC(=O)c1c(C)sc(Sc2ccc(Cl)cc2[N+](=O)[O-])c1OC | -3.0 | 75.9* | 27.6 | 3.8
O=C(NCc1ccncc1)C(=O)N/N=C/c1cccnc1 | -24.0 | 19.6 | -7.9 | 1.2
CCOc1ccc(OCC)c(NC(=O)CN2CCN(c3cccc(C)c3)CC2)c1 | 14.7 | 10.9 | -3.4 | 1.5
COc1ccc(Cn2c(=O)[nH]c3cc(C(=O)NCCc4ccc(S(N)(=O)=O)cc4)ccc3c2=O)cc1 | -28.1 | -10.2 | -11.0 | 5.6
FC(F)(F)c1cccc(NC(=S)NCCN2CCOCC2)c1 | 0.4 | 5.2 | 40.0 | 1.5
COc1cc(NC(=O)C23CC4CC(C2)CC(n2cnc([N+](=O)[O-])n2)(C4)C3)cc(OC)c1 | -5.7 | 0.6 | 75.6* | 0.1
Cc1nc2sc3c(c2c(=O)[nH]1)CCCCC3 | 5.6 | . | . | .
c1cnc2c(C3NCCc4c3[nH]c3ccccc43)cccc2c1 (stereo unspecified) | 3.3 | 5.8 | 0.5 | 0.3
Cc1ccc(Oc2nc3c(C)cccn3c(=O)c2/C=C(\C#N)C(N)=O)cc1 | 12.9 | . | . | .
N/C(=N\OC(=O)c1cccc2ccccc12)c1ccncc1 | 33.3 | . | . | .
Cc1cccc(OCc2n[nH]c(=S)n2C2CCCCC2)c1 | 35.6 | 67.4* | -0.8 | 1.5
CC1(C)C2CC=C(/C=N/NC(=O)C(N)=O)C1C2 (stereo unspecified) | 62.5 | . | . | .
COc1ccc(C)cc1NC(=O)C(Sc1nnc2ccccn12)c1ccccc1 (stereo unspecified) | -3.4 | 4.4 | 0.3 | 0.9
COc1ccc(Cl)cc1NC(=O)CN(c1ccccc1)S(=O)(=O)N(C)C | 4.8 | 30.2 | 99.6* | 4.7
SMILES | CHOP inhibitor | WT yeast gro inh | L major viab | RAM inhibit
Cc1ccc(C)c(N2CCN(C(=O)Nc3ccc4c(c3)N(C)C(=O)CS4)CC2)c1 | 54.4 | 49.9 | 50.1* | 5.1
C#CC(C)(CC)NC(=O)c1cc2nc(C3CC3)cc(C(F)(F)F)n2n1 (stereo unspecified) | 5.3 | 6.0 | 28.1 | -0.1
C=CCNC1=C(Cl)C(=O)N(c2ccccc2Cl)C1=O | 11.5 | -9.7 | -3.7 | 8.9*
Cc1cccc(C(C)(C)C)c1OCCOCCN1CCCC1 | 1.8 | -1.1 | 49.6 | 1.2
CCOc1cc(CNc2ccc(S(N)(=O)=O)cc2)cc(Cl)c1OC | 17.6 | -7.2 | 3.9 | 6.0
N#CC(C#N)=C1C=CC=CN1/C(=C\c1ccccc1)C(=O)c1cccs1 | 43.6 | -7.5 | 6.7 | 2.6
CC1CSc2n(-c3cccc(C(F)(F)F)c3)cc(-c3ccccc3)[n+]21 (stereo unspecified) | 12.6 | -1.8 | 86.8* | 2.4
COc1ccccc1NC(=O)Cn1cnc2sc(C)c(S(=O)(=O)N3CCCCC3)c2c1=O | -11.4 | -1.2 | -4.6 | 8.9*
Cn1c(=S)[nH]c2[nH]c(=O)cnc2c1=O | -1.6 | -3.6 | 12.5 | 0.8
CC(=O)c1ccc(-n2nnnc2SCC(=O)Nc2sc(C)c(C)c2C#N)cc1 | 80.7* | 9.0 | -4.8 | 0.3
CCNCc1ccc(OCc2cccs2)c(OCC)c1 | 16.6 | -3.8 | 53.8* | 1.4
CC(C)CCn1c(N)c(S(=O)(=O)c2cccs2)c2nc3ccccc3nc21 | . | -4.3 | 69.7* | 3.7
CCN(Cc1ccccc1)C(=O)C1CCN(CC2CC=CCC2)CC1 (stereo unspecified) | 10.5 | 9.0 | 98.4* | 0.0
Cc1cccc(Cn2nc(-n3cccc3)c3c(C)cc(C)nc32)c1 | 69.1 | 61.9* | 7.9 | 1.1
Cc1ccc([N+](=O)[O-])cc1N/C=C1\CCc2ccccc2C1=O | 85.1* | 3.1 | -2.2 | 3.5
Cc1ccc(/C=N/NC(=O)c2cc(C3CC3)nc3ccccc23)o1 | -10.6 | 1.6 | 14.7 | 0.4
CC(=O)c1ccc(NC(=O)COC(=O)c2c3c(nc4ccccc24)/C(=C\c2cccs2)CCC3)cc1 | 76.8* | -7.2 | 97.2* | 2.5
CC(C)c1ccc(OCc2nc(-c3ccccn3)no2)c(Br)c1 | 70.6* | 79.3* | 14.0 | 3.1
Cc1cc(C)nc(N2CCC(C(=O)NCCc3ccc(F)cc3)CC2)n1 | 14.6 | 69.4* | -0.7 | -0.7
CCc1cc(=O)oc2c(C)c(OCC(=O)N3CCCc4ccccc43)ccc12 | -6.0 | -4.5 | 89.2* | 0.0
O=C(COC(=O)c1cc(-c2ccccc2)nc2ccccc12)Nc1ccc2c(c1)OCO2 | 30.6 | -11.1 | 0.6 | 3.9
COc1cc(Br)cc(/C=N/NC(=O)Cc2ccc(C(F)(F)F)cc2[N+](=O)[O-])c1O | 26.1 | -4.3 | 72.5* | 1.2
O=C1/C(=C/c2ccc(O)cc2)SC(=S)N1CC1CCCO1 (stereo unspecified) | 19.4 | . | . | .
COc1cc(/C=C/c2ccc(O)cc2)cc(OC)c1 | -7.3 | 58.4* | . | .
c1ccc(NC2=Nc3cccc4cccc2c34)cc1 | 34.0 | 25.8 | 48.8 | 3.6
CCN(Cc1ccccc1)C(c1cccc(C#N)c1)c1nnnn1C(C)(C)C (stereo unspecified) | 41.3 | 27.4 | 25.4 | 2.6
